# Experimental data as given in the supplement of paper PMC6555819.
# Assays:
# Test in all cases: PBM binding z-score (relative to random genomic background probes); higher = stronger binding; sequences stand for … in GC…GCGATTGACAGCGTAGAATGAAGG
# [1] = tested on: FXR:RXRa (NR concentration 270 nM, RXRa partner concentration 90 nM)
# Outline: (§1)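 The probes on custom Agilent 4×180K protein-binding microarrays were double-stranded, with 34-nt variable regions bearing direct-repeat seeds, single-nucleotide variants, half-site ablations and random human genomic background sequences. Incubation lasted 1 h with ligand-free nuclear receptor dimers in PBS pH 7.4, 2% milk, 0.02% Triton X-100, 1 mM DTT, 0.2 mg/mL BSA and 0.4 mg/ml salmon testes DNA. Antibodies against each partner (one per run) detected bound dimers, and fluorescence scans were regression-normalized. Binding z-scores take the random background probes as reference.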
# [2] = tested on: LXRa:RXRa (NR concentration 270 nM, RXRa partner concentration 90 nM)
# Outline: as §1
# [3] = tested on: LXRa homodimer (NR concentration 270 nM)
# Outline: as §1
# [4] = tested on: LXRb:RXRa (NR concentration 270 nM, RXRa partner concentration 90 nM)
# Outline: as §1
# [5] = tested on: LXRb homodimer (NR concentration 270 nM)
# Outline: as §1
# [6] = tested on: PPARg:RXRa (NR concentration 180 nM, RXRa partner concentration 90 nM)
# Outline: as §1
# [7] = tested on: PPARg:RXRa 270nM:90nM, anti-RXR (NR concentration 270 nM, RXRa partner concentration 90 nM)
# Outline: as §1
# [8] = tested on: PPARg:RXRa 30nM:10nM, anti-RXR (NR concentration 30 nM, RXRa partner concentration 10 nM)
# Outline: as §1
# [9] = tested on: PPARg:RXRa 90nM:30nM, anti-RXR (NR concentration 90 nM, RXRa partner concentration 30 nM)
# Outline: as §1
# [10] = tested on: PPARa:RXRa (NR concentration 270 nM, RXRa partner concentration 90 nM)
# Outline: as §1
Sequence,PBM binding z-score [1],PBM binding z-score [2],PBM binding z-score [3],PBM binding z-score [4],PBM binding z-score [5],PBM binding z-score [6],PBM binding z-score [7],PBM binding z-score [8],PBM binding z-score [9],PBM binding z-score [10]
GATTACGGGTCAAAGGTTATAGCATGAATAGAAT,7.94,6.17,1.25,6.01,0.564,11.8,9.6,10.5,11.3,–
TCTCGGAGGACACGAAAGGTCTGAGCTCGACATC,0.119,-0.119,-0.569,-0.279,-0.889,0.108,1.01,1.92,1.49,–
AGTCAAAGTTCAGCACGAGGTAACGTAAAGCACG,4.45,4.19,1.47,2.23,0.567,4.88,5.1,2.2,4.2,–
AGCTCTAGGTAAAAGTTCAGTGAATCCCGAGGAT,0.542,0.948,0.969,0.702,-0.253,7.73,7.47,6.13,7.9,–
CAAACTAGGTCACCGGAAGGTCATAGTCCGCATG,6.02,5.59,4.48,4.88,0.927,9.71,7.81,6.11,7.67,–
CGTCCAACGTCAGCAGGTCAGTGAAAGCGACGTG,-0.27,-0.136,-0.366,-0.0519,-0.788,-0.188,-0.476,-0.755,-0.842,–
TCAGATAGGTAAAGGTGAAAGTCGAACGATATGA,0.962,1.49,-0.219,1.3,-0.401,2.56,3.99,4.4,4.3,–
GATACGGGGTCAGCTAGAGGCCAGAGTATGGAAA,7.6,5.46,-0.127,5.17,0.715,7.74,7.16,3.25,5.78,–
GCTGCTAGGTCAACTGATGGTCAGCTAGAGCTCG,3.85,2.95,0.128,1.85,0.313,2.7,2.98,0.27,2.01,–
CAAACTAGGTCAAAGGTCAAAGCCGAGCCAACCA,8.47,7.19,5.21,7.3,2.55,13.1,11.3,13.6,13,–
TAGCCTAGGTCATTGGACCAGTATAGTACGCATC,4.61,3.73,1.02,2.36,0.187,2.88,3.16,1.04,2.07,–
CGAACTATGTCAAGGACAGTGAATCTCCGCACGC,0.0723,-0.232,-0.234,-0.456,-0.269,0.856,0.74,-0.213,0.259,–
CCTTACGGGTCAGTGACAGGTTATAGCATTTGGA,4.29,3.37,0.351,2.96,-0.126,1.94,2.4,0.815,1.86,–
CCTTACGGGTCTCTCCAGGTTATAGCATCGGAGT,0.0576,2.63,0.136,0.0193,-0.526,-0.0815,-0.225,-0.385,-0.47,–
ATCTGTAGGTTATCGGGTCATTCAGTTTGCGCAT,3.02,3.6,2.79,3.06,1.36,3.9,4.43,1.41,3.37,–
CCTGCTAGTTCATGGTCAGCTAATCTACAGTATG,-0.0312,0.212,-0.184,0.106,-0.269,-0.348,-0.236,-0.124,-0.29,–
CCGACTGGGTCAAAGGTTACCATACTCAGTACGA,4.79,4.3,0.367,4.02,-0.508,12,10.2,9.87,11.1,–
ATCGAAAGGTGGACGAGGTGAGTATACACCGTTT,0.217,-0.178,-0.304,-0.111,-0.212,0.872,0.439,0.356,0.402,–
CAAAATAGGTCAAGGTCAAAGTCGGTTTGTGCCA,7.38,5.98,4.65,5.22,2.2,8.81,7.46,5.59,7.54,–
TGAATGAGGTTTAAGATCAGGGAACGTGGCGTCG,-0.267,-0.0856,-0.566,-0.625,-0.285,0.663,1.49,0.74,1.15,–
CCTAGTTGGTCAGGTGGTCACACACCGGATATGA,0.558,0.139,0.26,0.406,-0.0912,0.84,1.18,0.231,0.655,–
TCTAGCAGGCCATAGGGTCACTCAAGAGGTACGG,2.31,1.65,-0.243,1.73,-0.428,2.46,3.27,2.5,3.13,–
TCTCGGAGGACACGAAGGTCAAAGCTTTCCAGAG,2.68,2.91,2.05,2.91,-0.25,1.14,2.53,2.73,2.51,–
TCGAGTAGGTTACGCGGGCATTCAGGGATGAAGA,0.576,0.477,-0.0246,-0.00737,–,1.38,1.88,1.46,1.79,1.49
TCGAGTAGGTTACGGGGCCATTCAGGGATGAAGA,0.993,0.505,-0.236,0.939,–,3.24,3.52,1.65,2.58,2.58
CCGAGTAGGTTACGCGGGGGCATTCAGTGCGAAT,3.18,6.77,1.34,6.01,–,2.36,3.3,1.11,2.24,3.32
CTATGTAGGATAAGGGGGTCATTCAGTTTGAAAG,4.36,4.48,2.61,5.97,–,5.71,5.95,3.41,5.43,5.61

Sequence,PBM binding z-score [1],PBM binding z-score [2],PBM binding z-score [3],PBM binding z-score [4],PBM binding z-score [5],PBM binding z-score [6],PBM binding z-score [7],PBM binding z-score [8],PBM binding z-score [9],PBM binding z-score [10]
TAGCCTAGGTCATTCAGGGGCCAGTATGGAAAGC,4.71,3.88,0.839,2.81,1.22,2.1,2.25,0.204,1.74,–
TCGAGTAGGTTACGGGGGCATACAGGGATGAAGA,2.72,2.52,0.664,4.86,–,6.1,5.69,3.56,5.05,4.48
TCTGCTAGGTCAACGATGGTCAGCGAATCTGCTA,3.19,2.8,-0.293,1.24,-0.382,2.51,3.03,1.79,2.4,–
CAAACTAGGTCACAGGGGTCAAAGTCCGTGCGTA,7.54,6.48,5.12,6.61,1.67,–,8.74,7.69,9.17,–
CCGACTGGGGCAAAGGTCACCATACTCAGTACGA,4.94,4.64,1.94,4.54,-0.206,–,10,12.4,11.1,–
AGTCAAAGTTCAGTAGGTAACGTAAGATTCAGCT,2.64,3.04,1.6,1.67,0.481,5.39,5.2,2.18,4.2,–
TCGAGTAGGTTACGGGGGCATTCACGGATGAAGA,2.41,2.89,0.361,4.92,–,5.82,6.16,3.37,5.06,4.38
CGAACTAGGTCAAAGGTCAGTGAAAGGCGACGTA,7.45,6,2.09,5.55,0.335,–,11.3,12.7,14,–
TCGAGTAGGTTACGAGGGCATTCAGGGATGAAGA,0.963,1.16,-0.0456,0.518,–,3.58,3.11,1.61,2.6,2.58
CCTGCTCGGTCAATGGTCAGCTAAAGCAGCTCGC,0.351,0.448,-0.0838,-0.541,-0.234,-0.00581,1.43,-0.317,0.846,–
CTTACTGGGCCAAAGGTCATTGATTCCAATGCTC,5.59,5.54,4.28,5.06,0.936,–,11.2,14.3,13.6,–
CCTAGCAGGCCACGGTCACTCAAGCATTTCGCTT,0.26,0.128,-0.0188,0.0634,-0.369,0.0164,0.322,-0.777,-0.122,–
CCGAGTAGGTTACGAGGGGGCATGCAGTGCGAAT,1.91,6.78,0.861,5.49,–,2.46,3.3,0.783,2.32,3.35
CCGACTTGGGCAAAGGTTACCATACTCAGTACGA,0.847,1.32,0.214,1.68,-0.6,6.45,6.29,5.67,7.54,–
CTATGAAGGTTAAGGGGGTCATTCAGTTTGAAAG,5.47,5.4,3.45,6.37,–,5.21,6.01,3.46,5.16,5.65
CGAACTAGTTCAAGGACAGTGAATCTCCGCACGC,0.282,0.229,-0.253,-0.107,-0.693,–,0.0328,-0.735,-0.0258,–
TCATATAGGTCAAAGGTGAAAGTCGGTGTGGTAA,7.15,6.06,2.14,5.58,1.91,–,9.8,10.4,11.4,–
TCATATAGGTAAAAGGTCAAAGTCGGTGTGGTAA,6.77,6.41,4.99,5.78,2.43,–,10.5,10.9,12.4,–
TCGAGTAGGTTACGGGGGCATTCAGGGATGAAGA,2.79,2.81,0.777,5.02,–,5.95,5.71,3.3,5.07,4.38
CTATGTAGGTTAAGGGGGTCATTCATTTTGAAAG,4.9,4.91,3.28,6.23,–,8.6,7.7,6.27,7.77,5.9
CCGAGTAGGTTACGAGGGGGCATTCACTGCGAAT,2.07,7.18,1.26,6.21,–,2.33,3.18,1.02,2.85,3.49
ATATGTAGGTGAAGGGTCATTCAGGTTGGTTCGC,4.21,4.29,1.74,3.78,1.03,–,11.2,11.3,12.7,–
TCTTGTAGGTCAAAGGTTAAGAAAGCCGAAGCCT,7.08,6.11,2.09,5.26,1.73,–,10.7,11.9,12.2,–
CGAACTAGGTCAAAGGGCAGTGAAAGGCGACGTA,5.16,3.62,-0.00961,2.68,-0.302,–,10.2,10.2,11.2,–
TGGAGTAGGTTACGGGGGCATTCAGGGATGAAGA,3.28,3.37,1.38,5.17,–,7.46,6.49,4.07,5.66,4.73
CCGAGTAGGTTACGAGTGGGCATTCAGTGCGAAT,0.0253,3.62,-0.367,0.771,–,0.765,1.33,-0.376,0.662,1.09
